The results in this text go back to the OligoGym collection.
Further: reference of the scale not given here.

For the first assay, the target named is CDC42SE1. Description: pooled miR-30 sensor sort-seq; sequence = guide strand. As to conditions: shRNA.
As to ATCTCATCTGCTCCTGAACTGC, the sensor-assay potency score (higher = more potent) was -1.52. For the sequence TCTTCTTCTTCGGCTGGGGTTT, the sensor-assay potency score (higher = more potent) was -1.24. Still for that read-out and setting: next, TGCTCCATGGCCTATCTCGGTT: -1.52. In the case of TTGGATCTCATCTGCTCCTGAA, the sensor-assay potency score (higher = more potent) is -0.616. In turn, TGGGGTTTCTCTACCACACAGC displayed a sensor-assay potency score (higher = more potent) of -1.01. Consider TTTCTCTACCACACAGCAGCCC, for which the sensor-assay potency score (higher = more potent) is -0.51. The sequence ATCATGGTCCGGTCAATCCGTC registered a sensor-assay potency score (higher = more potent) of -1.39. On the same count and under the same terms, next, TCATGGCAAGTCCATCTCCGGC: -1.88; TGAACTGCACCTGTCATGGCAA: -0.419.

Another assay concerns the target CDCA7L. Described as above. As to conditions: shRNA.
Sequence AAACTCTTCATCATCACTGGGG showed a sensor-assay potency score (higher = more potent) of 0.515.

TTCTGTATAAAAACACAACTGT returned a sensor-assay potency score (higher = more potent) of -0.22. Take TAGACCTGCTTCTTCTAGGGGT: the sensor-assay potency score (higher = more potent) turned out to be 0.0946.

Sequence TAGTGAGTCAAAACTATCGCAG displayed a sensor-assay potency score (higher = more potent) of -0.978. Consider TATCATAGATTTTATCTCGAAC, for which the sensor-assay potency score (higher = more potent) is -0.423.

In the case of TTTTCTAAGTCCTCTTCGGTGA, the sensor-assay potency score (higher = more potent) was determined as 0.0411. Turning to TATACGGTGACGTCGTCTGTAC, the sensor-assay potency score (higher = more potent) was -0.513. On to TTCGGTGATATCCTCCACTGGC, for which the sensor-assay potency score (higher = more potent) is 0.00353.

Turning to TAAAAATTCTTCTTAGCTCTTC, the sensor-assay potency score (higher = more potent) was found to be 0.664. Regarding TAGCCTTATCTTCTTCTTCATC, the sensor-assay potency score (higher = more potent) was -1.31.

The sequence TCGCACACCACAGCAACCCTGG gave a sensor-assay potency score (higher = more potent) of -0.788.
